We go through 49 compounds from PubChem BioAssay AID2071 (Sanford-Burnham Center for Chemical Genomics, 2009).

What is called inhibition is the drop in the measured response relative to a control, in per cent.

Screen size: about 280,000 compounds; about 1,700 (0.61%) were called active. No stated cut-off is given here; in the data, active means inhibition mostly above about 24% (no sharp cut-off); inactive means mostly below about 32%. What follows is part of a selection rich in actives, with near analogues and random picks from the rest.

This test in a line: NALP1 inflammasome inhibitors in reconstituted yeast, colorimetric, S. cerevisiae, triplicate retest (AID 2071). Particulars: S. cerevisiae NALP1/ASC/caspase-1 growth, X-gal OD620, 72 h, stronger effect = higher value.

As to `CCOc1ccc(CN2CCN(CCCc3ccccc3)C(CCO)C2)cc1` (stereo not given), the inhibition (at 10 µM unless noted) was 28.9% (inactive).
On to `CCn1ccnc1CN(C)C(=O)c1cc(COc2ccc(Cl)cc2OC)on1`, for which, where the note is “at 10 µM unless noted”, the inhibition was -9.7% (inactive).
For the compound `CC(C)(C)c1ccc(/C=C/C(=O)NCCCn2ccnc2)cc1`, the inhibition (at 10 µM unless noted) is 1.5% (inactive).
Regarding `CCOc1ccccc1-c1nc(CN2CCC(C(=O)N3CCOCC3)CC2)c(C)o1`, the inhibition (at 10 µM unless noted) is 29% (active).
Same read-out and setting: next, `CCOc1ccccc1-c1cc(C(=O)N2CCOCC2)c2ccccc2n1`: 0.7% (inactive); `COc1ccc(F)c(-c2nc(CN3CCC(c4ccccc4)CC3)c(C)o2)c1`: 13.2% (inactive); `CCOc1ccc(CN2CCNC(=O)C2CC(=O)NCCCC2CCCC2)cc1` (stereo not given): 1% (inactive).
`C/C(=N\NC(=O)c1cc(-c2ccc(O)cc2)nc2ccccc12)c1cccnc1`: the inhibition (at 10 µM unless noted) was -2.6% (inactive).
For `CCOC(=O)CSc1nc2ccc(C)cc2n2cnnc12`, the inhibition (at 10 µM unless noted) was 10.4% (inactive).
For `COc1ccc(-n2c(SCC(=O)Nc3sc4c(c3C#N)CCCC4)nnc2-c2ccc(O)cc2)cc1`, where the note is “at 10 µM unless noted”, the inhibition is 40.9% (active).
Regarding `N#Cc1c(NC(=O)CSc2nc3ccccc3c(=O)n2Cc2ccco2)sc2c1CCCC2`, the inhibition (at 10 µM unless noted) is 20.7% (inactive).
Turning to `CCCc1cc(=O)[nH]c(SCC(=O)Nc2sc3c(c2C#N)CCCC3)n1`, the inhibition (at 10 µM unless noted) was 9.4% (inactive).
In the case of `COc1ccc(C(=O)NCC(=O)N/N=C/c2cccnc2)cc1`, under “at 10 µM unless noted”, the inhibition was -23.5% (inactive).
On to `CC(C)[C@@H]1COC(c2cccc(C3=N[C@H](C(C)C)CO3)c2)=N1`, for which the inhibition (at 10 µM unless noted) was 10.4% (inactive).
`COc1ccc(C(C[N+](=O)[O-])n2nc(C)cc2C)cc1` (stereo not given): the inhibition (at 10 µM unless noted) was 103% (active).
Consider `COc1ccc(OCc2cn3c(C)cc(C)nc3n2)cc1`, for which the inhibition (at 10 µM unless noted) is 22.5% (inactive).
For `COc1ccc(C(=O)CSc2nc(C)cc(C)n2)cc1[N+](=O)[O-]`, under “at 10 µM unless noted”, the inhibition was -10% (inactive).
For `CN(Cc1cnccn1)C(=O)c1cc(COc2cccc(C(F)(F)F)c2)on1`, the inhibition (at 10 µM unless noted) is -7.1% (inactive).
The same measure, in the same setting: with `S=C(Nc1cccc(Cl)c1)Nc1ccc2c(c1)OCCO2` the figure was 2% (inactive).
As to `Cc1cccc(C)c1NC(=O)c1ccc(CN2CCc3ccccc3C2)cc1`, where the note is “at 10 µM unless noted”, the inhibition is 29.1% (active).
For `Cc1ccc(NC(=O)CN2CCc3ccccc3C2)cc1`, the inhibition (at 10 µM unless noted) was -0.6% (inactive).
As for `CN(c1cccc(NC(=O)c2ccc(CN3CCc4ccccc4C3)cc2)c1)S(C)(=O)=O`, the inhibition (at 10 µM unless noted) is -14.2% (inactive).
As to `CCOC(=O)c1ccc(NC(=O)c2cccnc2)cc1`, where the note is “at 10 µM unless noted”, the inhibition was 16.3% (inactive).
With `S=C(Nc1ccc(Cl)cc1Cl)N1CCCC1`, for the setting “at 10 µM unless noted”, the inhibition was 11% (inactive).
In the case of `CCC(=O)N1CCc2cc(S(=O)(=O)CCC(=O)N3CCN(c4ccccc4F)CC3)ccc21`, the inhibition (at 10 µM unless noted) was 32% (inactive).
In the case of `O=C(CCCNS(=O)(=O)c1cccc2nsnc12)NCCN1CCN(c2ccccc2F)CC1`, where the note is “at 10 µM unless noted”, the inhibition is 8.8% (inactive).
Regarding `O=C(CCS(=O)(=O)c1cccc2nsnc12)N1CCN(c2ccccc2F)CC1`, for the setting “at 10 µM unless noted”, the inhibition is 42.9% (active).
On to `CN(C(=O)c1cc2c(=O)n3ccccc3nc2s1)C1CCCCC1`, for which the inhibition (at 10 µM unless noted) is 4.6% (inactive).
For the compound `CC(=O)NCCNC(=O)c1cc(-c2cccc3ccccc23)nc2ccccc12`, under “at 10 µM unless noted”, the inhibition is 0.4% (inactive).
Turning to `C=CCOc1cccc(C2C(C(=O)c3ccc(C)o3)=C(O)C(=O)N2CCCn2ccnc2)c1` (stereo not given), the inhibition (at 10 µM unless noted) was 13.4% (inactive).
For the compound `O=C(CNC(=O)c1ccc(F)cc1)c1ccccc1`, the inhibition (at 10 µM unless noted) was 3.2% (inactive).
In the case of `O=C(C1CCC(=O)N(C2CC2)C1)N1CCN(c2ccc(Cl)cc2)CC1` (stereo not given), the inhibition (at 10 µM unless noted) was 26.5% (active).
As to `O=C(NCc1cccc(Cl)c1)C1CCC(=O)N(C2CC2)C1` (stereo not given), the inhibition (at 10 µM unless noted) is 15.1% (inactive).
For `O=C(C1CC(=O)N(C2CCCCC2)C1)N1CCN(c2ccccc2)CC1` (stereo not given), the inhibition (at 10 µM unless noted) was 4.2% (inactive).
As for `O=C(NCc1ccccc1)C(=O)NCC1OCCN1S(=O)(=O)c1ccc(Br)cc1` (stereo not given), the inhibition (at 10 µM unless noted) was 8% (inactive).
Regarding `Nc1nc(Nc2ccccc2)nc(NCCO)c1[N+](=O)[O-]`, the inhibition (at 10 µM unless noted) is 2.9% (inactive).
Same read-out and setting: with `OCCNc1nc(Nc2ccc(Cl)c(Cl)c2)nc2ccccc12` the figure was 31.9% (active).
Still for that read-out and setting: next, `CN(C)c1nc(Nc2ccc(Cl)c(Cl)c2)nc(N(C)C)n1`: 14.2% (inactive); `O=S(=O)(NC1CC2CCC1C2)c1ccc(Cl)cc1` (stereo not given): -6% (inactive); `Cc1ccc2c(C)c(C(=O)N3CCN(c4ccncc4)CC3)oc2c1C`: 12.6% (inactive).
Still for that read-out and setting: with `COc1cc(CN2CCCC(C(=O)c3ccc(SC)cc3)C2)cc(Cl)c1O` (stereo not given) the figure was 19.3% (inactive).
For the compound `COc1ccc(S(=O)(=O)N2CCN(C)CC2)c(C)c1`, under “at 10 µM unless noted”, the inhibition is 26.4% (inactive).
Same read-out and setting: with `COc1ccc(C)cc1Nc1n[n+](-c2ccccc2)c(-c2cccc(Cl)c2Cl)s1` the figure was 19.6% (inactive).
Take `Cc1ccccc1C(=O)Nc1ccc(N2CCCCCC2)cc1`: the inhibition (at 10 µM unless noted) was 1.4% (inactive).
Take `CCOC(=O)/C(C#N)=C/c1ccc(N2CCCCC2)cc1`: the inhibition (at 10 µM unless noted) was 6.6% (inactive).
For `O=C1C=CC(=O)N1c1ccc(N2CCCCC2)cc1`, the inhibition is 45.6% (active) (at 10 µM) and 114% (triplicate retest, at 20 µM).
Turning to `CCOc1c2ccc(C(=O)NCc3ccc4c(c3)OCO4)cc2nn1C`, the inhibition (at 10 µM unless noted) is 30.5% (inactive).
Take `CCOc1c2ccc(C(=O)NCc3ccc(OC(F)(F)F)cc3)cc2nn1C`: the inhibition (at 10 µM unless noted) is 14.9% (inactive).
The same measure, in the same setting: with `CCCn1nc2cc(C(=O)NCc3ccccc3)ccc2c1OCC` the figure was 34.5% (active).
